Measurements published in publication PMC3218832.

Tests used:
Experiment in all cases: protein binding microarray; high values mean tight binding
Details in all cases: dsDNA, one strand shown
RELARELA (p65 homodimer) = RELARELA (p65 homodimer) (Homo sapiens, UniProt Q04206 1-307)
p50p50 homodimer = p50p50 homodimer (Homo sapiens, UniProt P19838 7-356)
p52p52 homodimer = target: T1, p52p52 homodimer (Homo sapiens, UniProt Q00653 4-332)
T1 sequence: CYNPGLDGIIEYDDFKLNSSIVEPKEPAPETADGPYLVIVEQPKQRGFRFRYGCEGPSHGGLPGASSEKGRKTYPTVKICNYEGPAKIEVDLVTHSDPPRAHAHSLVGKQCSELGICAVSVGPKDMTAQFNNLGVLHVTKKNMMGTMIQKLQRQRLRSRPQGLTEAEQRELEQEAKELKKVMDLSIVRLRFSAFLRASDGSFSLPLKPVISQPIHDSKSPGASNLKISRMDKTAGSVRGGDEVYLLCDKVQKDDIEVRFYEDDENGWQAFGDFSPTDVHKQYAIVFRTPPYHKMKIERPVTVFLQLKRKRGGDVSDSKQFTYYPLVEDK

[1] = target: RELA (p65) subunit of heterodimer;p50 subunit (Homo sapiens;Homo sapiens, UniProt Q04206;P19838 1-307;7-356)
RELA (p65) subunit of heterodimer;p50 subunit, sequence (Q04206 1-307, chain 1 of 2): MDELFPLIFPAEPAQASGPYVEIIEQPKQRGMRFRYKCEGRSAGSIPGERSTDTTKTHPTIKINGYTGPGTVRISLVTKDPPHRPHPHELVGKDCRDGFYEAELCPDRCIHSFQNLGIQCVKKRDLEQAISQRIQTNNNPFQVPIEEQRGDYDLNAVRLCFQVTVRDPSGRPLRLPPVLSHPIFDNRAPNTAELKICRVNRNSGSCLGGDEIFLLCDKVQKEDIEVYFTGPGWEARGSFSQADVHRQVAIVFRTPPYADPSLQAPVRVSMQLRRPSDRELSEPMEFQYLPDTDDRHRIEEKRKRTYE
RELA (p65) subunit of heterodimer;p50 subunit, sequence (P19838 7-356, chain 2 of 2): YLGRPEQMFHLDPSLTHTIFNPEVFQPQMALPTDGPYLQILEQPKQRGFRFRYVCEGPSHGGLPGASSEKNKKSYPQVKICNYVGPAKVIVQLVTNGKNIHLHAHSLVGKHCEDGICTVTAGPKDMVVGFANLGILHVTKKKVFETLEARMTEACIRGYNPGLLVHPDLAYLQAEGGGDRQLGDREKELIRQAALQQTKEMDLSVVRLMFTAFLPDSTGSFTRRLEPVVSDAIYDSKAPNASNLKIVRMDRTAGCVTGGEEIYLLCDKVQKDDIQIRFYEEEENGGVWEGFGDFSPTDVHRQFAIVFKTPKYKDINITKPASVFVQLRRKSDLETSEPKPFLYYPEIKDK

[2] = target: RELA (p65) subunit of heterodimer;p52 subunit (Homo sapiens;Homo sapiens, UniProt Q04206;Q00653 1-307;4-332)
RELB subunit;p50 subunit = RELB subunit;p50 subunit (Homo sapiens;Homo sapiens, UniProt Q01201;P19838 120-401;7-356)
RELB subunit;p52 subunit = target: T2, RELB subunit;p52 subunit (Homo sapiens;Homo sapiens, UniProt Q01201;Q00653 120-401;4-332)
T2 sequence 1: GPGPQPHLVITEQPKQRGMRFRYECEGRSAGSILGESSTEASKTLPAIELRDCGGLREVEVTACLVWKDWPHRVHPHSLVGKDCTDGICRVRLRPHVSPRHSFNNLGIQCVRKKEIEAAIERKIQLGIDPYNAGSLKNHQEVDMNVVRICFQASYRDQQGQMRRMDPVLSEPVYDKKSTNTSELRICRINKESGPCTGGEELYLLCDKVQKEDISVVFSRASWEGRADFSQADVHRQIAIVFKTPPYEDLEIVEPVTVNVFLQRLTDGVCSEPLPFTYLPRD
T2 sequence 2: T1 sequence

[3] = target: C-Rel subunit;p50 subunit (Homo sapiens;Homo sapiens, UniProt Q04864;P19838 1-285;7-356)
[4] = target: T3, C-Rel subunit;p52 subunit (Homo sapiens;Homo sapiens, UniProt Q04864;Q00653 1-285;4-332)
T3 sequence 1: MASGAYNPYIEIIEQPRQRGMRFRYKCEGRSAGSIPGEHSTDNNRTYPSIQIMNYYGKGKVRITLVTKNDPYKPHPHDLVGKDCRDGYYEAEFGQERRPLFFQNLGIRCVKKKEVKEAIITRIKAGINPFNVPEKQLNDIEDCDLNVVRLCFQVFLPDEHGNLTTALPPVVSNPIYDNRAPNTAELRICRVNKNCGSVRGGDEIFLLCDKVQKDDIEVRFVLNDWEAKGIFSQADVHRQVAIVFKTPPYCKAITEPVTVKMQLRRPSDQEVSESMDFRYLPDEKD
T3 sequence 2: T1 sequence

RELARELA (p65 homodimer), sequence (Q04206 1-307): as the sequence (Q04206 1-307, chain 1 of 2) above
p50p50 homodimer, sequence (P19838 7-356): as the sequence (P19838 7-356, chain 2 of 2) above

Row | Sequence | binding signal (RELARELA (p65 homodimer)) | binding signal (p50p50 homodimer) | binding signal (p52p52 homodimer) | binding signal [1] | binding signal [2] | binding signal (RELB subunit;p50 subunit) | binding signal (RELB subunit;p52 subunit) | binding signal [3] | binding signal [4]
1 | CGGTAGTCCCC | 0.678 z-score | 1.22 z-score | 1.51 z-score | 1.43 z-score | 1.31 z-score | 1.05 z-score | 1.33 z-score | 1.12 z-score | 1.42 z-score
2 | AAGGTCCCCCC | -0.0871 z-score | 1.12 z-score | 0.844 z-score | 1.52 z-score | 1.1 z-score | 1.51 z-score | 1.74 z-score | 1.34 z-score | 0.964 z-score
3 | GAAGATACCCT | -0.565 z-score | 0.622 z-score | 0.0699 z-score | 0.217 z-score | 0.0853 z-score | 0.142 z-score | 0.032 z-score | -0.0626 z-score | 2.91e-05 z-score
4 | GAGAAGATCCC | -0.164 z-score | -0.0695 z-score | -0.271 z-score | -0.131 z-score | -0.161 z-score | -0.259 z-score | -0.387 z-score | -0.311 z-score | -0.307 z-score
5 | CGAGTTGCCCC | 0.677 z-score | 0.0517 z-score | -0.0293 z-score | 0.542 z-score | 0.31 z-score | 0.428 z-score | 0.407 z-score | 0.855 z-score | 0.564 z-score
6 | CAATGGGCCCC | -0.62 z-score | -0.565 z-score | -0.242 z-score | -0.699 z-score | -0.472 z-score | -0.379 z-score | -0.185 z-score | -0.565 z-score | -0.638 z-score
7 | AGGTAGGTCCC | -0.0694 z-score | -0.0842 z-score | 0.305 z-score | -0.0951 z-score | 0.0859 z-score | 0.0975 z-score | 0.178 z-score | 0.0304 z-score | 0.122 z-score
8 | GGGGAGGTCCT | 0.546 z-score | 0.328 z-score | 1.26 z-score | 0.275 z-score | 0.847 z-score | 0.375 z-score | 0.376 z-score | 0.314 z-score | 0.559 z-score
9 | CGAGGGTTCCC | -0.124 z-score | -0.573 z-score | -0.304 z-score | -0.206 z-score | -0.377 z-score | -0.397 z-score | -0.335 z-score | -0.0483 z-score | -0.0728 z-score
10 | CGATAGCTCCT | -0.609 z-score | -1.63 z-score | -0.796 z-score | -1.07 z-score | -1.04 z-score | -1.34 z-score | -1 z-score | -1.65 z-score | -1.09 z-score
11 | AAGGACGCCCT | -0.995 z-score | -2.2 z-score | -0.8 z-score | -0.915 z-score | -0.945 z-score | -1.1 z-score | -0.803 z-score | -1.23 z-score | -0.928 z-score
12 | AAAAATCCCCT | 2.27 z-score | 1.6 z-score | 3.18 z-score | 2.55 z-score | 2.84 z-score | 3.22 z-score | 2.88 z-score | 2.19 z-score | 3.19 z-score
13 | AAAAATTCCCC | 3.28 z-score | 1.42 z-score | 2.98 z-score | 2.27 z-score | 2.54 z-score | 2.96 z-score | 2.46 z-score | 2.04 z-score | 2.78 z-score
14 | AAGAGGTTCCT | 0.0133 z-score | -1.79 z-score | -0.462 z-score | -0.943 z-score | -0.822 z-score | -0.701 z-score | -0.585 z-score | -1.22 z-score | -0.637 z-score
15 | GAAGAGCCCCT | -0.596 z-score | 1 z-score | 0.626 z-score | 0.604 z-score | 0.773 z-score | 0.554 z-score | 0.833 z-score | 0.202 z-score | 0.429 z-score
16 | AGGAGCCCCCT | -0.528 z-score | 1.32 z-score | 0.61 z-score | 1.07 z-score | 0.992 z-score | 1.2 z-score | 1.26 z-score | 1.02 z-score | 0.757 z-score
17 | AGAAATACCCT | 0.554 z-score | 1.28 z-score | 1.33 z-score | 1.55 z-score | 1.35 z-score | 1.21 z-score | 1.27 z-score | 0.817 z-score | 1.68 z-score
18 | AGGTTACCCCT | -0.124 z-score | 0.813 z-score | 0.514 z-score | 0.468 z-score | 0.804 z-score | 0.84 z-score | 1.36 z-score | 0.567 z-score | 0.609 z-score
19 | CAGGTGCTCCT | -0.953 z-score | -0.0506 z-score | 0.0612 z-score | -0.571 z-score | -0.266 z-score | -0.45 z-score | -0.443 z-score | -1.31 z-score | -0.565 z-score
20 | AGGATAGCCCT | -0.44 z-score | -1.05 z-score | -0.582 z-score | -0.78 z-score | -0.902 z-score | -0.841 z-score | -0.772 z-score | -0.982 z-score | -0.688 z-score
21 | AGATGAATCCT | -0.706 z-score | -1.32 z-score | -0.542 z-score | -1 z-score | -0.972 z-score | -1.28 z-score | -1.16 z-score | -1.39 z-score | -0.907 z-score
22 | CGGGATGCCCC | 1.39 z-score | 0.572 z-score | 2.24 z-score | 1.51 z-score | 1.6 z-score | 1.24 z-score | 1.28 z-score | 0.949 z-score | 1.61 z-score
23 | AGATACCCCCT | 0.103 z-score | 1.43 z-score | 1.19 z-score | 1.36 z-score | 1.5 z-score | 1.38 z-score | 1.84 z-score | 1.13 z-score | 1.24 z-score
24 | GAGGGCATCCC | 0.359 z-score | -0.785 z-score | -0.256 z-score | -0.318 z-score | -0.398 z-score | -0.647 z-score | -0.505 z-score | -0.179 z-score | -0.277 z-score
25 | CGAAGTTCCCT | 0.618 z-score | 0.819 z-score | 0.347 z-score | 0.834 z-score | 0.752 z-score | 0.603 z-score | 0.672 z-score | 0.425 z-score | 0.379 z-score
26 | GAAATGCTCCC | -0.193 z-score | -0.556 z-score | -0.401 z-score | -0.482 z-score | -0.537 z-score | -0.542 z-score | -0.819 z-score | -0.726 z-score | -0.598 z-score
27 | AGATAGTTCCC | 0.521 z-score | -0.317 z-score | -0.177 z-score | -0.261 z-score | -0.107 z-score | -0.129 z-score | -0.286 z-score | -0.0396 z-score | -0.0868 z-score
28 | CGGTACTCCCT | 0.445 z-score | 0.837 z-score | 0.708 z-score | 0.515 z-score | 0.425 z-score | 0.724 z-score | 0.415 z-score | 0.323 z-score | 0.382 z-score
29 | AAATTTCCCCC | 2.97 z-score | 1.66 z-score | 2.84 z-score | 2.63 z-score | 2.41 z-score | 2.88 z-score | 2.69 z-score | 2.02 z-score | 2.57 z-score
30 | AAGGGGCTCCT | -0.668 z-score | 0.769 z-score | 0.959 z-score | 0.032 z-score | 0.753 z-score | 0.344 z-score | 0.791 z-score | -0.103 z-score | 0.392 z-score
